# Results published in PubChem BioAssay (NCATS).
# Inconclusive results are not listed. Entries that show only a call come without a potency. The source made the active and inactive calls. The call rests on the fitted dose curve; in most records, active means well fitted curve in the direction sought with a large enough effect; inconclusive means small, poorly fitted or top-dose-only effect, or another doubt; inactive means no such curve, though single readings can be large; an effect the other way counts as inactive or inconclusive.
# Columns and labels:
# [1] = biological target: Cytochrome P450 3A7 (Homo sapiens) (UniProt P24462); test: Cytochrome P450 family 3 subfamily A member 7 (CYP3A7) small molecule antagonists: luciferase biochemical qHTS assay (AID 1963596); further: nearly all actives have a fitted effect of over 40% in size; further: potency means the concentration at half of the fitted maximal effect
# Sequence of Cytochrome P450 3A7 (Homo sapiens) (P24462 whole entry, looked up): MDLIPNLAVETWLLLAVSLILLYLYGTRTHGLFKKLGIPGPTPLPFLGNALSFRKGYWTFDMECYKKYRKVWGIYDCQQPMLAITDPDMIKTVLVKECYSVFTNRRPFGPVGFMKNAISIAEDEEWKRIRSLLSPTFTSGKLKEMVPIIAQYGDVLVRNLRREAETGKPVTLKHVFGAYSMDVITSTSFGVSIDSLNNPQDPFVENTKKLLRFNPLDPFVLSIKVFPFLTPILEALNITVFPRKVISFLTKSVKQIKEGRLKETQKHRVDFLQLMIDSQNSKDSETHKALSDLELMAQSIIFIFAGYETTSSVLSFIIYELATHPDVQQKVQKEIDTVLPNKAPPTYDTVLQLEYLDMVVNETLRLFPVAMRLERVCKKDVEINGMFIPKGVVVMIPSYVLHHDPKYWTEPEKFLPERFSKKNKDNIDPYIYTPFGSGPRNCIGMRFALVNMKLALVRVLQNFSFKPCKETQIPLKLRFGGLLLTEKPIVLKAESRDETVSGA
# How it was run: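 Compounds were screened in qHTS format for interference with CYP3A7 turnover of a proluciferin substrate. Reactions ran 1 h at room temperature after NADPH regeneration solution was added, then luciferin product was detected by luminescence.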
# [2] = Cellular viability qHTS for adrenocortical cancer (ACC) cell line SW-13 (AID 1963989); details: SW-13 ACC cells viability, CellTiter-Glo, 48 h; activity (max response): active compounds read low;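 further: cells grown in serum-free medium with ITS supplement; nearly all actives have a fitted effect of over 65% in size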
# How it was run: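 Compound titrations (up to 46 uM final, in DMSO) were applied to SW-13 cells for 48 h at 37C/5% CO2. Reading used CellTiter-Glo after 20 min at room temperature; fitted curves yielded IC50 and efficacy.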
# [3] = Cellular viability qHTS for adrenocortical cancer (ACC) cell line NCI-H295R (AID 1963990); further: nearly all actives have a fitted effect of over 60% in size
# How it was run: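 Readout: CellTiter-Glo luminescence, 20 min RT. Exposure: 48 h, 37C/5% CO2. Cells: NCI-H295R, ITS-DMEM serum-free. Range: up to 46 uM. Analysis: 4PL fit, IC50 plus efficacy.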
# [4] = Viability qHTS for spleen associated tyrosine kinase inhibitor (SYKi) naive MV4-11 cells (AID 1963823); further: nearly all actives have a fitted effect of over 40% in size; further: potency means the concentration at half of the fitted maximal effect
# How it was run: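 SYKi-naive MV4-11 AML cells, 500 per well, were exposed to library compounds for 72 hr at 37 C, 5% CO2. Viability was then read by CellTiter-Glo luminescence after 10 min at room temperature.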
# [5] = Viability qHTS for spleen associated tyrosine kinase inhibitor (SYKi) drug resistant MV4-11 cells (AID 1963824); further: potency means the concentration at half of the fitted maximal effect; nearly all actives have a fitted effect of over 35% in size
# How it was run: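 SYK inhibitor-resistant MV4-11 AML cells, 500 per well, added to predispensed compounds and incubated 72 hr at 37 C, 5% CO2. Viability measured by CellTiter-Glo luminescence after 10 min at room temperature.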
smiles,measurement,setting,value
NC1=NC(=O)C(c2ccccc2)O1 (stereo not drawn),Potency,[1],inactive
same,activity (max response),[2],8.75% (inactive)
same,Potency,[3],inactive
O=S(=O)(c1ccc(Cl)cc1)c1ccc(Cl)cc1,Potency,[1],2020 nM (active)
same,Potency,[3],inactive
Nc1ncnc2c1ncn2[C@@H]1O[C@@H]2COP(O)(=S)O[C@H]2[C@H]1O (stereo partly drawn),viability (% of control),[4],76.1% [at 9.25 µM] (inactive)
COc1ccn(C)c(=O)c1C#N,Potency,[4],inactive
C[C@H](N)[C@H](O)c1ccc(O)c(O)c1,Potency,[1],inactive
same,activity (max response),[2],5.15% (inactive)
same,Potency,[3],inactive
CC(Cc1ccccc1)NCCCCl (stereo not drawn),Potency,[1],inactive
same,activity (max response),[2],-2.78% (inactive)
CCC(C)(OC(C)=O)C(=O)O[C@H]1[C@H](OC(C)=O)C[C@@H]2[C@@](C)([C@@H]3C[C@H]4C=CO[C@H]4O3)[C@H](C)C[C@H](OC(C)=O)[C@@]2(COC(C)=O)[C@@]12CO2 (stereo partly drawn),Potency,[4],inactive
C=CCC1=C(C)C(OC(=O)C2C(C=C(C)C)C2(C)C)CC1=O (stereo not drawn),Potency,[4],5450 nM (active)
CCC(C)/C=C(C)/C=C/C1=CC2=C(Cl)C(=O)C(C)(OC(C)=O)C(=O)C2=CO1 (stereo not drawn),Potency,[4],inactive
CCN(Cc1ccc(Cl)nc1)/C(=C/[N+](=O)[O-])NC,Potency,[1],inactive
same,activity (max response),[2],3.71% (inactive)
same,Potency,[3],inactive
CC(C)=C1CC[C@]23CO[C@H](C2)[C@@](O)(C(=O)O)CCC13 (stereo partly drawn),Potency,[4],inactive
CCN[C@@H](C)Cc1cccc(C(F)(F)F)c1,Potency,[1],inactive
same,Potency,[3],inactive
O=[N+]([O-])c1cc([N+](=O)[O-])c2ccccc2c1,Potency,[1],inactive
same,activity (max response),[2],-5.95% (inactive)
C=CC(C)(C)c1[nH]c2c(CC=C(C)C)cc(CC=C(C)C)cc2c1C[C@@H]1NC(=O)[C@H](C)NC1=O,Potency,[4],inactive
NC(=O)[C@@H](CC1CC1)[C@@H](CCC(F)(F)F)C(=O)N[C@H]1N=C(c2ccccc2)c2cccc(F)c2NC1=O,Potency,[1],inactive
same,Potency,[3],inactive
C=C1C[C@]2(O)[C@@]3(C)CCC(=O)C(C)(C)C3=C(O)C(=O)[C@@]2(C)[C@@H]2C(=O)O[C@@](C)(C(=O)OC)C(=O)[C@@]12C,Potency,[4],inactive
CC1CCCC(O)CCC/C=C/c2cc(O)cc(O)c2C(=O)O1 (stereo not drawn),Potency,[4],14300 nM (active)
CNC(C)Cc1ccccc1OC (stereo not drawn),Potency,[1],inactive
same,activity (max response),[2],-2.94% (inactive)
same,Potency,[3],inactive
Fc1cc(Br)ccc1CBr,Potency,[1],inactive
same,activity (max response),[2],13.3% (inactive)
same,Potency,[3],inactive
COc1ccc2c3c1O[C@H]1[C@H](O)CC[C@H]4[C@@H](C2)N(C)CC[C@@]341,Potency,[1],inactive
same,activity (max response),[2],-5.89% (inactive)
same,Potency,[3],inactive
COC1CC(O[C@H]2CC[C@]3(C=O)C4CC[C@]5(C)[C@@H](C6=CC(=O)OC6)CC[C@]5(O)[C@@H]4CC[C@]3(O)C2)OC(C)C1O[C@@H]1O[C@H](CO)[C@@H](O)[C@H](O)[C@H]1O (stereo partly drawn),Potency,[4],86.2 nM (active)
CC1Sc2c(C(=O)O)c(=O)c3cc(F)c(N4CCNCC4)cc3n21 (stereo not drawn),Potency,[1],inactive
same,Potency,[3],inactive
C=C(C)[C@@]12O[C@@H]1[C@@]1(C)C(=C[C@H]2O)CC[C@@H](O)[C@@H]1C,Potency,[4],inactive
ClCc1cccc(Cl)c1,Potency,[1],inactive
same,activity (max response),[2],11% (inactive)
same,Potency,[3],inactive
C/C=C(\C)C(=O)OC1C(C)OC(OC2C(C)OC(OC3CCC4(C)C(=CCC5C4CCC4(C)C(C(C)OC6OC(COC7OC(CO)C(O)C(O)C7O)C(O)C(O)C6O)CCC54O)C3)CC2OC)C(O)C1OC (stereo not drawn),viability (% of control),[4],78.5% [at 9.25 µM] (inactive)
CC[C@H]1C2CC3[C@@H]4N(C)c5ccccc5[C@]45C[C@@H]([C@H]2[C@H]5O)N3[C@H]1O,Potency,[4],inactive
Nc1ccccc1C(=O)OCC(O)CO (stereo not drawn),Potency,[1],inactive
same,activity (max response),[2],6.9% (inactive)
c1ccc2c(c1)sc1ccccc12,Potency,[1],inactive
same,activity (max response),[2],0.898% (inactive)
same,Potency,[3],inactive
C[C@]12CC[C@H](O)C[C@H]1CC[C@@H]1[C@@H]2[C@H](O)C(=O)[C@]2(C)[C@@H](c3ccc(=O)oc3)CC[C@]12O,Potency,[4],10.3 nM (active)
same,Potency,[5],9.2 nM (active)
